Our source for the Potency values is PubChem BioAssay (Tox21).

A short description of test [1]: Nuclear factor erythroid 2-related factor 2/antioxidant responsive element (Nrf2/ARE) small molecule agonists: qHTS cell viability counter screen in human keratinocytes (AID 1919968; active = well fitted curve in the direction sought with a large enough effect in the repeat runs; an effect the other way counts as inactive or inconclusive; also: nearly all actives have a fitted effect of over 55% in size; also: potency is read from the fitted curve at half-maximal effect). The essentials:
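Seed 1,500 KeratinoSens cells per well, then incubate 5 h at 37 C/5% CO2. Add compounds in DMSO and incubate 23 h. Add CellTiter-Fluor, wait 1 h and read fluorescence.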

Test [2] is described as follows: Nuclear factor erythroid 2-related factor 2/antioxidant responsive element (Nrf2/ARE) small molecule agonists: luciferase reporter gene qHTS assay in human keratinocytes (AID 1919969). Also: nearly all actives have a fitted effect of over 35% in size.
Test [3] addresses KiSS-1 receptor (Homo sapiens) (UniProt Q969F8). Briefly: Human kisspeptin (KISS1R) small molecule agonists, calcium flux assay in KISS1R-HEK293 cells (AID 1920064; active = well fitted curve in the direction sought with a large enough effect in the repeat runs; an effect the other way counts as inactive or inconclusive). Summed up:
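Cells plated and incubated 18 h; dye added, 1 h at 37 C; compounds in DMSO pinned in; signal read at 480/540 nm every second for 3 min. Each compound tested at 15 concentrations in triplicate.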

Test [4] can be described thus: G protein-coupled receptor (GPCR) small molecule agonists, calcium flux assay: HEK293 wild type cell line counter screen (AID 1920065). Also: potency is read from the fitted curve at half-maximal effect. Summed up:
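Counter-screen of the Tox21 10K library for non-specific calcium release: dye-loaded cells received compounds in DMSO and were monitored by kinetic fluorescence (480/540 nm, 3 min). Fifteen concentrations, run in triplicate.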

A short description of test [5]: p53 small molecule agonists, cell-based qHTS assay with human liver microsomes (AID 1963577). Also: potency is read from the fitted curve at half-maximal effect. The essentials:
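Fluorescence of the beta-lactamase reporter in p53RE-bla cells, detected with LiveBLAzer substrate (2 h, room temperature, dark), served as the read-out after 16 h compound exposure at 37 C with human liver microsomes and NADPH, each 0.5 mg/mL final.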

A short description of test [6]: p53 small molecule agonists, cell-based qHTS assay with rat liver microsomes (AID 1963578). Summed up:
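Cells carrying a p53 response element–beta-lactamase reporter were plated and rested 5 h, then dosed with compound in DMSO plus rat liver microsomes and NADPH, each at 0.5 mg/mL final. After 16 h at 37 C, LiveBLAzer substrate was added for 2 h.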

The nature of test [7]: p53 small molecule agonists, cell-based qHTS assay with human liver microsomes: qHTS cell viability counter screen (AID 1963579). Also: nearly all actives have a fitted effect of over 45% in size. Also: potency is read from the fitted curve at half-maximal effect. Summed up:
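Cytotoxicity counter screen: p53RE-bla, 4,000 cells/well; 5 h settle, 37 C/5% CO2; cpd + HLM 0.5 mg/mL + NADPH 0.5 mg/mL (final); 16 h, 37 C; CellTiter-Glo, 30 min RT, luminescence.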

A short description of test [8]: p53 small molecule agonists, cell-based qHTS assay with rat liver microsomes: qHTS cell viability counter screen (AID 1963580). Also: nearly all actives have a fitted effect of over 45% in size. Also: potency is read from the fitted curve at half-maximal effect. Summed up:
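HCT-116 p53RE-bla, 4,000 cells/well, 5 h pre-incubation; cpd + rat liver microsomes 0.5 mg/mL + NADPH 0.5 mg/mL (final); 16 h, 37 C; CellTiter-Glo, 30 min RT; luminescence.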

Test [9] in a line: p53 small molecule agonists, cell-based qHTS assay: qHTS cell viability counter screen (AID 1963581). Also: nearly all actives have a fitted effect of over 45% in size. The essentials:
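Cells: HCT-116 with p53 response element-driven beta-lactamase. Treatment: 16 h, 37 C, compounds in DMSO. Read: CellTiter-Glo luminescence after 30 min RT.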

Test [10] in a line: p53 small molecule agonists, cell-based qHTS assay (AID 1963582; active = well fitted activation curve with a large enough effect in the signal ratio in the repeat runs, not every such curve was filed as active; the % refers to the signal ratio). Summed up: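 Quantitative HTS in p53RE-bla cells: after a 5 h settling period, compounds delivered in DMSO were left on cells for 16 h at 37 C, and reporter induction was measured as fluorescence following 2 h substrate loading.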
Test [11] in a line: cAMP Responsive Elements (CRE) small molecule agonists, cell-based qHTS assay (AID 1963590). The essentials:
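Agonist mode qHTS in CRE-bla HEK 293T cells: compounds dosed from DMSO for 3 h at 37 C/5% CO2, followed by LiveBLAzer B/G FRET substrate for 2 h at room temperature.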

Test [12] in a line: cAMP Responsive Elements (CRE) small molecule antagonists, cell-based qHTS assay (AID 1963591; active = well fitted inhibition curve with a large enough effect in the signal ratio in the repeat runs, not every such curve was filed as active; the % refers to the signal ratio). Summed up: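 Antagonist mode: test compounds are co-incubated with the adenylyl cyclase activator NKH477 (0.25 uM final) on CRE-bla HEK293T cells for 3 h at 37 °C, followed by LiveBLAzer substrate loading.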
Test [13] deals with Beta-2 adrenergic receptor (Homo sapiens) (UniProt P07550). Briefly: Adrenergic beta2 receptor (ADRB2) small molecule antagonists, cell-based qHTS assay (AID 1963592). Also: series mostly up to about 92 µM; nearly all actives have a fitted effect of over 50% in size. The essentials: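 Cells (CHO, stable ADRB2 overexpression) incubated 18-20hr at 37C; compounds added from DMSO; agonist mix (1nM isoproterenol, 100uM IBMX, 25uM Ro-20-1724) added; 0.5hr RT; d2-cAMP and anti-cAMP-cryptate added; 1hr RT; 665/615 nm read.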

Test [14] shares this target. The test can be described thus: Adrenergic beta2 receptor (ADRB2) small molecule agonists, cell-based qHTS assay (AID 1963593).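 Also: CHO cells stably overexpressing human ADRB2.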 Summed up: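 CHO cells stably over-expressing ADRB2 were plated overnight at 37C, then dosed with compounds plus a stimulation mix containing 100uM IBMX and 25uM Ro-20-1724 for 0.5hr at room temperature. cAMP was measured by HTRF competition, 1hr.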

Test [15] has as its target D(2) dopamine receptor (Homo sapiens) (UniProt P14416). Briefly: Dopamine D2 receptor (DRD2) small molecule agonists, cell-based qHTS assay (AID 1963594). Also: nearly all actives have a fitted effect of over 35% in size. Summed up: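 cAMP accumulation in DRD2-HEK293 cells measured by HTRF after 1 h detection; compounds added 10 min before NKH477 (200nM […]) forskolin-analogue stimulation, 30 min at room temperature, with Ro20-1724 present at 0.1 mM final.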

Test [16] has the same target. The test can be described thus: Dopamine D2 receptor (DRD2) small molecule antagonists, cell-based qHTS assay (AID 1963595; active = well fitted inhibition curve with a large enough effect in the signal ratio in the repeat runs, with a control signal flat; the % refers to the signal ratio; also: potency is read from the fitted curve at half-maximal effect). The essentials:
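Stable D2 receptor HEK293 line, 24 h after seeding. Compound preincubated 10 min, then quinpirole (12 nM) with forskolin analogue NKH477 (200 nM), 30 min, room temperature. Detection by time-resolved FRET of cAMP.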

The target in test [17] is 5-hydroxytryptamine receptor 2A (Homo sapiens) (UniProt P28223). Briefly: 5-hydroxytryptamine receptor 2A (HTR2A) small molecule antagonists, cell-based qHTS assay (AID 1963586). Also: nearly all actives have a fitted effect of over 45% in size. Summed up:
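Antagonist-mode intracellular calcium assay: DOI (4 nM) added after 5 min compound pre-incubation at room temperature to dye-loaded HTR2A-CHO cells. Fluorescence followed for 3 min, sampled every second.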

The target is the same in test [18]. Briefly: 5-hydroxytryptamine receptor 2A (HTR2A) small molecule agonists, cell-based qHTS assay (AID 1963587). Also: nearly all actives have a fitted effect of over 30% in size. Also: potency is read from the fitted curve at half-maximal effect. Summed up: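 Kinetic calcium-flux fluorescence (2 min, 1 sec intervals) after compound addition in agonist mode. HTR2A-CHO cells were cultured 18 h, then dye-loaded 1 h at 37 C.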
In test [19] the target is Muscarinic acetylcholine receptor M1 (Homo sapiens) (UniProt P11229). Briefly: Cholinergic receptor muscarinic 1 (CHRM1) small molecule antagonists, cell-based qHTS assay (AID 1963588). Also: nearly all actives have a fitted effect of over 40% in size. The essentials: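 CHRM1-CHO calcium-flux assay, antagonist mode. Cells were seeded 18 h, dye-loaded 1 h at 37 C and given compound for 5 min at RT, then acetylcholine was added at 50nM. FDSS fluorescence was read 3 min; 15 concentrations, three runs.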

Test [20] shares this target. The test can be described thus: Cholinergic receptor muscarinic 1 (CHRM1) small molecule agonists, cell-based qHTS assay (AID 1963589). Also: nearly all actives have a fitted effect of over 35% in size. Summed up: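 Agonist-mode qHTS in CHO cells stably carrying human muscarinic M1. Intracellular calcium is tracked by fluorescence every second after compound transfer; each compound runs at 15 concentrations in three independent runs.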

Where “and” joins values, the source holds several entries; their conditions need not be identical. Equal entries are not always repeated. Inconclusive results are not listed. Some compounds were tested as several samples or in several runs, with calls that do not always agree. Calls of active or inactive are those of the source. Unless noted, calls follow the shape of the full dose curve.

Muscarinic acetylcholine receptor M1 (Homo sapiens), sequence (P11229 whole entry, looked up): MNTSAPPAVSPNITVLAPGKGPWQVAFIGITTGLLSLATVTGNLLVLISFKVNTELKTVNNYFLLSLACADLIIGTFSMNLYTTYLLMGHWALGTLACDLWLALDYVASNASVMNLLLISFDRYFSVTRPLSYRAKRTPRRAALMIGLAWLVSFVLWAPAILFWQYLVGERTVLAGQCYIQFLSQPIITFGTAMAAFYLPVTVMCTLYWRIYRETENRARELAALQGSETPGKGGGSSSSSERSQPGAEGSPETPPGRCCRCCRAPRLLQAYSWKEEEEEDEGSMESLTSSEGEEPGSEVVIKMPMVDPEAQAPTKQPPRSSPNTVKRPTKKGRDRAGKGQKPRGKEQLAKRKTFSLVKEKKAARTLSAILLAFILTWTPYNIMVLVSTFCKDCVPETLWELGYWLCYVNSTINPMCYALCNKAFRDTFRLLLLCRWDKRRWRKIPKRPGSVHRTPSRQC
D(2) dopamine receptor (Homo sapiens), sequence (P14416 whole entry, looked up): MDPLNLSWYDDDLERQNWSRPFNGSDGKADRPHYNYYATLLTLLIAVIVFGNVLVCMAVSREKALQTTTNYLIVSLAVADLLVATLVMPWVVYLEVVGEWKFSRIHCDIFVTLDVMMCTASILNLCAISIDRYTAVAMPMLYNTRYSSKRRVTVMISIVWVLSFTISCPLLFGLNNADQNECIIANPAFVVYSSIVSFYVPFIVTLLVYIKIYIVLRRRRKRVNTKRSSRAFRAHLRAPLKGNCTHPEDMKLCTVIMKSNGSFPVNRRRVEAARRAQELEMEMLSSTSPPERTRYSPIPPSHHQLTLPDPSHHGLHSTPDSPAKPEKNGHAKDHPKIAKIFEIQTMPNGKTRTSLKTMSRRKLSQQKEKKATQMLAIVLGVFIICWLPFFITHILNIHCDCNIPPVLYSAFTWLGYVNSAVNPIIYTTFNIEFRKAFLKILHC
5-hydroxytryptamine receptor 2A (Homo sapiens), sequence (P28223 whole entry, looked up): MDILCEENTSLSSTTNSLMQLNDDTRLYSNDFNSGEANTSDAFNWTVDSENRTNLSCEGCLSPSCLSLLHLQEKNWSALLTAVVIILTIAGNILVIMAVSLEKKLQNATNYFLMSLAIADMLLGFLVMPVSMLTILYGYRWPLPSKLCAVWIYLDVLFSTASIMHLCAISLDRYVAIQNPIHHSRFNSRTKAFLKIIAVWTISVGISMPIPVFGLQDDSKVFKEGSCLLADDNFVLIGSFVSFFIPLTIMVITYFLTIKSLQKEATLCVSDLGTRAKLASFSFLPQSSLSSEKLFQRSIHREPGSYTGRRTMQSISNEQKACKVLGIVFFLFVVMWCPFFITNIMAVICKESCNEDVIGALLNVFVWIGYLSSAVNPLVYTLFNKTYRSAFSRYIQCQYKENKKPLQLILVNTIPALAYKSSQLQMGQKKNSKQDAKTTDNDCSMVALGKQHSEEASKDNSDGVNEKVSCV
Beta-2 adrenergic receptor (Homo sapiens), sequence (P07550 whole entry, looked up): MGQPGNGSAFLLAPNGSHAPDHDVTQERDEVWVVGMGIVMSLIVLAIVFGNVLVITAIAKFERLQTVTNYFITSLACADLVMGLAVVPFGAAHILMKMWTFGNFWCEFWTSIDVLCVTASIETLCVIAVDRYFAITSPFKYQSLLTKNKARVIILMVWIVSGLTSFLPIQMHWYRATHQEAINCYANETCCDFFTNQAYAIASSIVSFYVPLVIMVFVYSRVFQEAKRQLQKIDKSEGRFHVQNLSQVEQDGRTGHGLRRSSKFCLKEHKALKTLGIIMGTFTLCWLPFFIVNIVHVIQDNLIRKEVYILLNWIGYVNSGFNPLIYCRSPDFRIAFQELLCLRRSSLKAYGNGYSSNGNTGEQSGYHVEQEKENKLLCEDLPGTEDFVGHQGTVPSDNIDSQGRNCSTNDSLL
KiSS-1 receptor (Homo sapiens), sequence (Q969F8 whole entry, looked up): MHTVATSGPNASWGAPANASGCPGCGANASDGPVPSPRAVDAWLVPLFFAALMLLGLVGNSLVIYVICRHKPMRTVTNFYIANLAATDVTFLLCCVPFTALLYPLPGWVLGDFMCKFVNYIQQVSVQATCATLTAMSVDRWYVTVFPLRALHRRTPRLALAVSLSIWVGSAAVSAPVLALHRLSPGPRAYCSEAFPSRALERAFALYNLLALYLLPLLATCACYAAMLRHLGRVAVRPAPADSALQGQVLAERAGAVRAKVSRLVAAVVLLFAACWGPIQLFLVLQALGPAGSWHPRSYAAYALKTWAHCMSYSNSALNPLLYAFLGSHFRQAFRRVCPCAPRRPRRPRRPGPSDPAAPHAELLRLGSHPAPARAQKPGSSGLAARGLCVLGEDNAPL

Turning to `O=P1(N(CCCl)CCCl)NCCCO1` (stereo not drawn), the Potency entry in [1], in [2], in test [3], in test [4], in test [5] and in test [6] was “inactive” each time. Moreover, the Potency entry in test [7], in test [8], in test [9], in test [10], in [11] and in test [12] was “inactive” each time. Moreover, the Potency result in test [13], in test [14], in [15] and in [16] was “inactive” in each case.

As to `O=C(O)CC(O)(CC(=O)O)C(=O)O`, the Potency entry in [1], in test [2], in [3], in test [4], in test [6] and in test [7] was “inactive” each time. Also, the Potency entry in test [8], in test [9], in test [10], in test [11], in test [13] and in [15] was “inactive” in each case. Further, the Potency entry in test [16] was “inactive”.

Turning to `CCCC[n+]1ccc(C)cc1`, the Potency entry in test [1] was “inactive and 27.2 µM (active)”; in [4], “inactive and 39 µM (active)”; in test [7], “inactive and 40.6 µM (active)”; in test [8], “inactive and 20.3 µM (active)”; in test [18], “inactive and 43.4 µM (active) and 39 µM (active)”; in test [16], “inactive and 60.8 µM (active)”. Also, the Potency result in test [2], in test [9], in [17], in test [19], in [20] and in test [11] was “inactive” throughout. For the same compound, the Potency entry in test [12], in test [13], in [14] and in test [15] was “inactive” throughout.

With `Sc1ccccc1Cl`, the Potency result in [1], in test [2], in [3], in [5], in test [6] and in test [7] was “inactive” each time. Also, the Potency result in test [8], in [9], in [10], in test [17], in test [18] and in test [19] was “inactive” in each case. Further, the Potency entry in test [20], in [11], in test [12], in test [13], in test [15] and in test [16] was “inactive” each time.

Turning to `COP(=S)(OC)Oc1ccc(S(=O)(=O)N(C)C)cc1`, the Potency result in test [1], in [2], in [3], in test [4], in [7] and in [9] was “inactive” each time. For the same compound, the Potency result in test [10], in test [17], in test [18], in test [20], in test [11] and in test [12] was “inactive” throughout. For the same compound, the Potency result in test [13], in [14] and in [16] was “inactive” throughout. The Potency in test [5] was 1.29 µM (active).

Take `C=CC(=O)OCCO`: the Potency entry in test [1], in test [2], in [3], in test [4], in test [5] and in [7] was “inactive” each time. The Potency result in test [8], in [10], in [17], in test [18], in [19] and in [20] was “inactive” throughout. Also, the Potency entry in [11], in test [12], in test [13], in test [14], in [15] and in test [16] was “inactive” throughout.

As for `CC(C)c1ccc(NC(=O)N(C)C)cc1`, the Potency result in test [1], in test [2], in test [3], in test [4], in test [5] and in test [8] was “inactive” throughout. Further, the Potency result in test [9], in test [10], in test [17], in [18], in test [19] and in test [20] was “inactive” throughout. In addition, the Potency result in test [11], in [12], in test [13] and in test [15] was “inactive” each time.

With `Cn1c(N)nc2c3cccnc3ccc21`, the Potency entry in test [1], in test [2], in test [3], in test [4], in [6] and in [7] was “inactive” each time. For the same compound, the Potency result in [8], in test [18], in test [19], in test [11], in test [12] and in test [13] was “inactive” throughout. Further, the Potency entry in [14], in [15] and in [16] was “inactive” in each case.
